Measurements: PubChem BioAssay (NCATS)
Inconclusive results are not listed. Where a call stands in place of a potency, no number is given. Activity calls are given as the source filed them. Unless noted, the call rests on the fitted dose curve.

Key:
[1] = target: Glucocorticoid receptor (Homo sapiens) (UniProt P04150); test: qHTS assay for small molecule agonists of glucocorticoid receptor signaling (AID 588532; active means well fitted curve in the direction sought with a large enough effect in the signal ratio, with a control signal flat; the % refers to the signal ratio); details: HeLa MMTV-bla, beta-lactamase ratio, agonist, 18 h; stronger effect = higher value; percent of dexamethasone control, DMSO zero
Chain of Glucocorticoid receptor (Homo sapiens) (P04150 whole entry, looked up): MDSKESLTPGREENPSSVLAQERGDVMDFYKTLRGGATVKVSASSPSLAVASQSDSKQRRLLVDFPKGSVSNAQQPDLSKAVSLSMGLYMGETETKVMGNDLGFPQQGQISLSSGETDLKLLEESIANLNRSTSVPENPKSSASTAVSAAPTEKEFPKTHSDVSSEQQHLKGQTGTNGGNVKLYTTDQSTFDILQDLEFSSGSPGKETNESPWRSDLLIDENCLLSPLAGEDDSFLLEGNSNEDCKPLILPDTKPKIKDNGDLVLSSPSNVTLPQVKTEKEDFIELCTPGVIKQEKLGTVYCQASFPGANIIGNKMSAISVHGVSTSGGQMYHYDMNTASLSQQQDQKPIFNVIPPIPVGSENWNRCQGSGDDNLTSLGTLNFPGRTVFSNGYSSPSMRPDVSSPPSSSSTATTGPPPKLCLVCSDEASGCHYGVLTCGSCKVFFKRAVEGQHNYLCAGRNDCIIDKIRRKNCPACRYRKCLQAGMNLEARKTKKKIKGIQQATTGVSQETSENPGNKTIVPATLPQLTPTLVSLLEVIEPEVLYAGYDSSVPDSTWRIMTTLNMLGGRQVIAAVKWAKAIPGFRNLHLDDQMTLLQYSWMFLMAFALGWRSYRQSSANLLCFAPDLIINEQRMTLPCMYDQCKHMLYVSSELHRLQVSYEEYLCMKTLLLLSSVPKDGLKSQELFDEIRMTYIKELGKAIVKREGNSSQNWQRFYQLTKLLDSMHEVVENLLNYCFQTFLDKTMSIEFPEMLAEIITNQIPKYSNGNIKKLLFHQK
Outline: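 Titration series, up to 92 uM, applied to GRE-bla HeLa cells for 18 h at 37 C. Detection by CCF4 FRET substrate after 2 h at RT.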

[2] = target: Glucocorticoid receptor (Homo sapiens) (UniProt P04150); test: qHTS assay for small molecule antagonists of glucocorticoid receptor signaling (AID 588533; active means well fitted inhibition curve with a large enough effect in the signal ratio, with a control signal flat, not every such curve was filed as active; the % refers to the signal ratio;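 further: cells stimulated with 2 nM dexamethasone as agonist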); details: HeLa MMTV-bla, GRE beta-lactamase ratio, antagonist mode, 18 h; series mostly up to 76.8 µM
Outline: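 Antagonist-mode qHTS: compound titrations added to GRE-bla HeLa cells, then dexamethasone 2 nM final; 18 h, 37 C. CCF4 FRET fluorescence normalized to dexamethasone and DMSO; IC50 from Hill fit.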

[3] = qHTS assay for small molecule antagonists of peroxisome proliferator-activated receptor delta signaling (AID 588535; active means well fitted inhibition curve with a large enough effect in the signal ratio, with a control signal flat, not every such curve was filed as active; the % refers to the signal ratio;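 on max response: cells co-treated with a PPAR-delta agonist as stimulator during compound exposure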); details: HEK293T PPARd-UAS-bla, beta-lactamase FRET ratio, 18 h; 460 nm channel
Outline: (§1)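 GeneBLAzer PPAR-delta-UAS-bla HEK293T cells in medium with 2% charcoal/dextran FBS were preincubated 5 hrs at 37 C, then given compounds, incubated 18 hrs at 37 C, and read by CCF4 beta-lactamase fluorescence; IC50 from Hill fits.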

[4] = target: Peroxisome proliferator-activated receptor delta (Homo sapiens) (UniProt Q03181); test: as above; details: HEK293T PPARd-UAS-bla, beta-lactamase FRET ratio, 18 h; series mostly up to 76.7 µM
Chain of Peroxisome proliferator-activated receptor delta (Homo sapiens) (Q03181 whole entry, looked up): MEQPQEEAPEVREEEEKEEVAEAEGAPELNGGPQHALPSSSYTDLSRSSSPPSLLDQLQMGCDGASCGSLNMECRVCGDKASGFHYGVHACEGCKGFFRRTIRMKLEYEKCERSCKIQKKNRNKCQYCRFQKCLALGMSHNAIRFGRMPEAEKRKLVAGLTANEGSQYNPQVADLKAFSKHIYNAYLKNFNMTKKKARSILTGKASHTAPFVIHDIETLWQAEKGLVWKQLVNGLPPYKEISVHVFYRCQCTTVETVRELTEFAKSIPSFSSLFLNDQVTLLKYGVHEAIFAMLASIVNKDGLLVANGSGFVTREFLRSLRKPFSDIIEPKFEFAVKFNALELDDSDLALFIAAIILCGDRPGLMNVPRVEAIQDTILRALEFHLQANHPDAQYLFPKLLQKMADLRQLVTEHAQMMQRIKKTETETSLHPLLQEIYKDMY
Outline: as §1

[5] = target: Peroxisome proliferator-activated receptor gamma (Homo sapiens) (UniProt P37231); test: qHTS assay for small molecule agonists of peroxisome proliferator-activated receptor gamma signaling (AID 588536; active means well fitted curve in the direction sought with a large enough effect in the signal ratio, with a control signal flat, not every such curve was filed as active; the % refers to the signal ratio); details: HEK293 PPARg-UAS-bla, beta-lactamase ratio, 16 h, percent of rosiglitazone response, DMSO as zero; series mostly up to 76.7 µM
Chain of Peroxisome proliferator-activated receptor gamma (Homo sapiens) (P37231 whole entry, looked up): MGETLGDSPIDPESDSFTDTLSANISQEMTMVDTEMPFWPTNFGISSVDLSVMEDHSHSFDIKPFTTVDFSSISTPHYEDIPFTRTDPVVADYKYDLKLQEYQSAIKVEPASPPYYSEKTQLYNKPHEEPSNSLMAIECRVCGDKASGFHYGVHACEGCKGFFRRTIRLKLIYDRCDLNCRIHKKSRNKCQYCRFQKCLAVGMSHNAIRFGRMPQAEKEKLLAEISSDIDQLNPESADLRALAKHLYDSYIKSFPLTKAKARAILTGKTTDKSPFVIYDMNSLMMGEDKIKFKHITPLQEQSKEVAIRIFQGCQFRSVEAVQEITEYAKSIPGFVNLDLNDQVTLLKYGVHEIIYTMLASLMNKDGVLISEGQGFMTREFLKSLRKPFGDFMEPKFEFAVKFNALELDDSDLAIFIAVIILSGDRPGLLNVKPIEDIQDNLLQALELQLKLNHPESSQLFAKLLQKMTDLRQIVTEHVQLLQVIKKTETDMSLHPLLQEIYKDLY
Outline: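 PPAR-gamma-UAS-bla HEK293 cells in medium with 1% charcoal/dextran-treated FBS were exposed to compounds for 16 h at 37 C. Beta-lactamase activity was read with CCF4 substrate (405 nm excitation, 460/530 nm emission).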

[6] = qHTS assay for small molecule agonists of retinoid X receptor alpha signaling (AID 588544); details: HEK293T RXRa-UAS-bla, beta-lactamase reporter, 18 h; 530 nm emission
[7] = target: Retinoic acid receptor RXR-alpha (Homo sapiens) (UniProt P19793); test: as above; details: HEK293T RXRa-UAS-bla, beta-lactamase reporter, 18 h; series mostly up to 76.7 µM
Chain of Retinoic acid receptor RXR-alpha (Homo sapiens) (P19793 whole entry, looked up): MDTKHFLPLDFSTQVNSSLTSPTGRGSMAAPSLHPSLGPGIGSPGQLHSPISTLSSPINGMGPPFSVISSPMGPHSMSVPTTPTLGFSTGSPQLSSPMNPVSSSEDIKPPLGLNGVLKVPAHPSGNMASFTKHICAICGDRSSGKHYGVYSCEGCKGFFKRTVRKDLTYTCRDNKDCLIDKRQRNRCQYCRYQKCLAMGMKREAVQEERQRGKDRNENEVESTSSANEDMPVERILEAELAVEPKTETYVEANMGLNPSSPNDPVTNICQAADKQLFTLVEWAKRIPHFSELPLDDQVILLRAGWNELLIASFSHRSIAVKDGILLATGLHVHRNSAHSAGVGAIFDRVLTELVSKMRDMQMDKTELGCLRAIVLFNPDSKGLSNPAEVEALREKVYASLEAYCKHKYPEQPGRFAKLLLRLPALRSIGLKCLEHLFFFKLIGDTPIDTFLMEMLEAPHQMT

[8] = target: Thyroid hormone receptor beta (Homo sapiens) (UniProt P10828); test: qHTS assay for small molecule agonists of thyroid hormone receptor beta signaling (AID 588545); details: TR-UAS-bla GripTite HEK 293, beta-lactamase ratio, agonist mode, 18 h, percent of T3 response, DMSO as zero; series mostly up to 76.7 µM
Chain of Thyroid hormone receptor beta (Homo sapiens) (P10828 whole entry, looked up): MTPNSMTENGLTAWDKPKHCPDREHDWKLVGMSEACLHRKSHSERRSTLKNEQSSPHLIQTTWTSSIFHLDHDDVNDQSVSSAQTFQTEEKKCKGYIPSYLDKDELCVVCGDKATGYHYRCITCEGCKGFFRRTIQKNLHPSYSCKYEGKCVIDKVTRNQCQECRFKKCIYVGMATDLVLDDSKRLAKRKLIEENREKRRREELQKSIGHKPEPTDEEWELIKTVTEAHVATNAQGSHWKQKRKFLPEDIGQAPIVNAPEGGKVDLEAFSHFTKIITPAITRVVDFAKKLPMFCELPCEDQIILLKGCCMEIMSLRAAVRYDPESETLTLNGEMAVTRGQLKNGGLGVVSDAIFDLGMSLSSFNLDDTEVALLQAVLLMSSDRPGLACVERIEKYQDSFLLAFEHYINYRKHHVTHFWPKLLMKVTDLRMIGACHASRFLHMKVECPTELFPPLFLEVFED
Outline: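 Cells (2500/well) were seeded, incubated 4 hrs at 37 C, dosed with a compound series, incubated 18 hrs, loaded with CCF4 dye for 2 hrs at RT, then read for fluorescence. Data were scaled between DMSO (0%) and 10 nM T3 (100%).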

[9] = qHTS assay for small molecule antagonists of retinoid X receptor alpha signaling (AID 588546; active means well fitted inhibition curve with a large enough effect in the signal ratio, with a control signal flat, not every such curve was filed as active; the % refers to the signal ratio;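 further: cells stimulated with 9-cis-retinoic acid as agonist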); details: HEK293T RXRa-UAS-bla, beta-lactamase ratio, antagonist mode; measured here: W530 green channel, cytotoxicity proxy
Outline: (§2)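 Beta-lactamase reporter inhibition, read as CCF4 fluorescence ratio (ex 405, em 460/530 nm) after 2 h at RT. HEK293T UAS-bla cells, 2500/well, were stimulated with 9-cis-RA at 500 or 100 nM final alongside test compound for 18 h at 37 C.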

[10] = target: Retinoic acid receptor RXR-alpha (Homo sapiens) (UniProt P19793); test: as above; details: HEK293T RXRa-UAS-bla, beta-lactamase ratio, antagonist mode
Outline: as §2

[11] = target: Voltage-gated inwardly rectifying potassium channel KCNH2 (Homo sapiens) (UniProt Q12809); test: qHTS Assay for Small Molecule Inhibitors of the Human hERG Channel Activity (AID 588834; active means well fitted inhibition curve with a large enough effect;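 further: top concentration of the series differs between compounds; lower thallium flux fluorescence means stronger hERG block; nearly all actives have a fitted effect of over 50% in size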); details: U2OS BacMam hERG, FluxOR thallium flux fluorescence; series mostly up to 92.2 µM
Chain of Voltage-gated inwardly rectifying potassium channel KCNH2 (Homo sapiens) (Q12809 whole entry, looked up): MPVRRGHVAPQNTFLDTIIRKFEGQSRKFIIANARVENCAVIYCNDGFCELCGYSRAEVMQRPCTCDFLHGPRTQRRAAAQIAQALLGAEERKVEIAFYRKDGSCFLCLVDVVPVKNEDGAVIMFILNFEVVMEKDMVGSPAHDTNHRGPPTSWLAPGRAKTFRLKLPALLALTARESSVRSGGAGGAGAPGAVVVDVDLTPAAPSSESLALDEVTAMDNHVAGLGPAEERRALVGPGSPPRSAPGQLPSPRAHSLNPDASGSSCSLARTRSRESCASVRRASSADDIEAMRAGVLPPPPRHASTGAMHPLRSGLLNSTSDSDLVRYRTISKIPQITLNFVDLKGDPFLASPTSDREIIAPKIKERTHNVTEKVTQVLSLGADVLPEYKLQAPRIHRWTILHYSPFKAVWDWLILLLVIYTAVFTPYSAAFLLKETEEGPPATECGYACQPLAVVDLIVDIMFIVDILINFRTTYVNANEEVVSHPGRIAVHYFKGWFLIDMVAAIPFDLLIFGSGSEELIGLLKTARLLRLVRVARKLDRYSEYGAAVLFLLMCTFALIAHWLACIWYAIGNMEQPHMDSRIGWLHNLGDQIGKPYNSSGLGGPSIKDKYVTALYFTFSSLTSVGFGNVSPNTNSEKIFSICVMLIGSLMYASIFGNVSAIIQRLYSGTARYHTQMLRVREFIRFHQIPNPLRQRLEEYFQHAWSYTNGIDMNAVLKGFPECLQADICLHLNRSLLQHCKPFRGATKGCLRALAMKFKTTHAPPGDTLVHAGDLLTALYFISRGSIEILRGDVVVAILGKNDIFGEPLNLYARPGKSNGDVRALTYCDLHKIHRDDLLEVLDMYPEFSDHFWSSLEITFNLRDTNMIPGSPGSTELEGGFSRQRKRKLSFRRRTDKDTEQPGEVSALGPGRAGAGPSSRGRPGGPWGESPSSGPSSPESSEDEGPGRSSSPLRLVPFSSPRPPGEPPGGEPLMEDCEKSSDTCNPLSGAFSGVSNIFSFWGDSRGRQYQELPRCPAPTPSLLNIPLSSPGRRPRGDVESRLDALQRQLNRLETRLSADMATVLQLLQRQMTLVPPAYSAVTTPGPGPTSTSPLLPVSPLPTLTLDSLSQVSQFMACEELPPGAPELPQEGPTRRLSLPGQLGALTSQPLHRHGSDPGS
Outline: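 Concentration-response qHTS measuring drop in thallium-sensitive dye signal. U2OS cells carrying BacMam hERG; compound exposure ~10 min, then stimulation buffer and 2 min read at 1 sec intervals.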

[12] = qHTS assay for small molecule agonists of the antioxidant response element (ARE) signaling pathway (AID 651741; active means well fitted activation curve with a large enough effect in the signal ratio; the % refers to the signal ratio); details: HepG2 ARE-bla reporter, beta-lactamase FRET ratio, 16 h; series mostly up to 96 µM
Outline: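 ARE-bla HepG2 cells (beta-lactamase reporter under ARE control) were plated at 2,000 cells/well, preincubated 5 h at 37 C/5% CO2, then treated with DMSO-dissolved compounds for 16 h at 37 C; LiveBLAzer B/G FRET substrate added, fluorescence read after 2 h at room temperature.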

[13] = qHTS assay for small molecule activators of the nuclear factor-kappa B (NF-kB) signaling pathway (AID 651749; active means well fitted activation curve with a large enough effect in the signal ratio; the % refers to the signal ratio); details: NF-kB-bla ME-180 cells, beta-lactamase FRET ratio, 16 h; stronger effect = higher value
Outline: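 ME-180 cells stably carrying a beta-lactamase reporter under an NF-kB response element were exposed to compound or DMSO vehicle for 16 hr at 37C, 5% CO2. Pathway activation was read by FRET, since reporter expression disrupts FRET.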

[14] = target: Vitamin D3 receptor (Homo sapiens) (UniProt P11473); test: qHTS assay for small molecule antagonists of vitamin D receptor signaling (AID 588541); details: HEK293T VDR-UAS-bla, beta-lactamase ratio, antagonist mode; series mostly up to 76.7 µM;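 further: receptor activated by calcitriol during compound treatment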
Chain of Vitamin D3 receptor (Homo sapiens) (P11473 whole entry, looked up): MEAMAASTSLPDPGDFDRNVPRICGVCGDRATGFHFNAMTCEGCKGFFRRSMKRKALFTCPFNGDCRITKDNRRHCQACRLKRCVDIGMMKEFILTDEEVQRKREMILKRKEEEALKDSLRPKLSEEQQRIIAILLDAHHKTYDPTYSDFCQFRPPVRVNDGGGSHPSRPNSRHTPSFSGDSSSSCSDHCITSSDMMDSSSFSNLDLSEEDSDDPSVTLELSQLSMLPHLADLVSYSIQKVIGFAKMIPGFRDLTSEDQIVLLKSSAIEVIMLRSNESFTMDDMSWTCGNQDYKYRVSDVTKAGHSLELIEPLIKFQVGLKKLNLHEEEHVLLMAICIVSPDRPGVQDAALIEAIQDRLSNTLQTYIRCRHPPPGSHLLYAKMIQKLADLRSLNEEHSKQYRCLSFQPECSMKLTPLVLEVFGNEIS
Outline: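 VDR-UAS-bla HEK293T cells (2000/well, 2% charcoal-stripped FBS) were treated with titrated compounds plus 1-alpha,25-dihydroxyvitamin D3 (50 nM or 3 nM final) for 16 h at 37 C. CCF4 beta-lactamase fluorescence was read; Hill fits gave IC50.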

[15] = target: Vitamin D3 receptor (Homo sapiens) (UniProt P11473); test: qHTS assay for small molecule agonists of vitamin D receptor signaling (AID 588543); details: HEK293T VDR-UAS-bla, beta-lactamase ratio, 16 h; series mostly up to 76.8 µM
Outline: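 β-lactamase reporter, VDR-UAS-bla HEK293T, agonist mode. Cells plated 5 h at 37 °C, compound titration 16 h at 37 °C, CCF4 dye 2 h RT, ratio 460/530 nm. Hill fit → EC50, efficacy vs 50 nM 1α,25-(OH)2D3.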

[16] = target: Thyroid hormone receptor beta (Homo sapiens) (UniProt P10828); test: qHTS assay for small molecule antagonists of thyroid hormone receptor beta signaling (AID 588547; active means well fitted inhibition curve with a large enough effect in the signal ratio, with a control signal flat, not every such curve was filed as active; the % refers to the signal ratio;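 further: cells stimulated with 0.4 nM T3 agonist during compound exposure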); details: TR-UAS-bla HEK293, beta-lactamase ratio, antagonist mode, 18 h
Outline: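 TR-UAS-bla GripTite HEK293 cells in 2% charcoal/dextran FBS medium were preincubated 4 h at 37 C, given compound (0.59 nM to 92 uM) plus 0.4 nM T3 (final) for 18 h, then CCF4 for 2 h at RT; Hill fit gave IC50.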

[17] = qHTS assay for small molecule activators of the p53 signaling pathway (AID 651743; active means well fitted activation curve with a large enough effect in the signal ratio, not every such curve was filed as active; the % refers to the signal ratio); details: HCT-116 p53RE-bla, beta-lactamase FRET ratio, 16 h; stronger effect = higher value
Outline: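 p53RE-bla HCT-116 cells with a stably integrated beta-lactamase reporter under p53 response elements were plated, rested 5 hours at 37 C/5% CO2, then exposed to compounds in DMSO for 16 hours at 37 C. LiveBLAzer B/G FRET substrate was read after 2 hours at room temperature.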

[18] = target: Peroxisome proliferator-activated receptor gamma (Homo sapiens) (UniProt P37231); test: qHTS assay for small molecule antagonists of peroxisome proliferator-activated receptor gamma signaling (AID 588537; active means well fitted inhibition curve with a large enough effect in the signal ratio, with a control signal flat, not every such curve was filed as active; the % refers to the signal ratio;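 further: reporter cells co-stimulated with 50 nM rosiglitazone agonist during compound treatment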); details: HEK293 PPARg-UAS-bla, beta-lactamase ratio, antagonist mode; series mostly up to 76.8 µM
Outline: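 PPAR-gamma-UAS-bla HEK293 cells (3000/well, 1% charcoal/dextran-stripped FBS) were preincubated 6-6.5 h at 37 C, given titrated compounds, then stimulated with 50 nM rosiglitazone for 16 h. Beta-lactamase activity was read with CCF4 dye; IC50 came from Hill fits.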

| Structure (SMILES) | activation [1] | outcome [2] | max response [3] [%] | Potency [4] | outcome [5] | max response [6] [%] | outcome [7] | outcome [8] | max response [9] [%] | max response [10] | Potency [11] | Potency [12] | activation [13] | outcome [14] | outcome [15] | activity change % (negative = inhibition) [16] | activation [17] | outcome [18] |
| --- | --- | --- | --- | --- | --- | --- | --- | --- | --- | --- | --- | --- | --- | --- | --- | --- | --- | --- |
| C=CCOC(=O)COCCC(C)C | -3.64% (inactive) | inactive | 79.8 | inactive | inactive | -2.63 | inactive | inactive | -11.5 | 9.99% (inactive) | inactive | inactive | -0.303% (inactive) |  |  |  |  |  |
| CC(C)(O)C(=O)O | 5.7% (inactive) | inactive | 57.5 | inactive |  | -2.22 | inactive | inactive | 2.28 | 3.29% (inactive) | inactive | inactive | -0.233% (inactive) | inactive | inactive | 8.51% (inactive) | -1.64% (inactive) |  |
| CC(=O)Nc1ccccc1C | -4.6% (inactive) | inactive | 8.94 | inactive | inactive | -2.35 | inactive | inactive | -11.2 | 2.75% (inactive) | inactive | inactive | -0.805% (inactive) | inactive | inactive | 4.18% (inactive) | 0.555% (inactive) |  |
| C1CCC2OC2C1 (stereo not given) | -6.07% (inactive) | inactive | 38.4 | inactive | inactive | 6.92 | inactive | inactive | -13.8 | 6.91% (inactive) |  | inactive |  | inactive | inactive | 14.7% (inactive) |  |  |
| CCCCCCC=O | -0.214% (inactive) | inactive | -42.7 | inactive | inactive | -2.47 | inactive | inactive | 9.36 | 7.58% (inactive) | inactive | inactive | -0.682% (inactive) | inactive | inactive | -17.7% (inactive) | 0.659% (inactive) |  |
| CCCCCCCCC | -2.92% (inactive) | inactive | 3.26 | inactive | inactive | -5.14 | inactive |  | -11.2 | 0.715% (inactive) | inactive | inactive | 0.37% (inactive) | inactive | inactive | 13.2% (inactive) | -1.85% (inactive) | inactive |
| Fc1ccccc1 | 1.06% (inactive) | inactive | 0.384 | inactive |  | -11.1 | inactive | inactive | -11.6 | -5.23% (inactive) | inactive | inactive | 0.343% (inactive) | inactive |  | -5.64% (inactive) |  |  |
| CC(=O)Nc1ccc(C)cc1 | 8.72% (inactive) | inactive | -10.7 | inactive | inactive | -6.19 | inactive | inactive | -3.72 | 5.73% (inactive) | inactive | inactive | 1.33% (inactive) | inactive |  | 8.42% (inactive) | -3.2% (inactive) |  |
| Nc1cccc(S(=O)(=O)O)c1 | -6.32% (inactive) | inactive | -7.97 | inactive | inactive | 8.69 | inactive | inactive | -5.6 | 16.1% (inactive) | inactive | inactive | -0.968% (inactive) | inactive | inactive | -28.7% (inactive) | -1.01% (inactive) |  |
| CC(CCl)OC(C)CCl (stereo not given) | 1.48% (inactive) | inactive | 6.69 | inactive | inactive | 2.52 | inactive | inactive | -11.8 | 19.4% (inactive) | inactive | inactive | 0.22% (inactive) |  |  | -2.31% (inactive) | -3.45% (inactive) |  |
| Cc1c(N)cccc1N | -2.97% (inactive) | inactive | -12.4 | inactive |  | -3.37 | inactive | inactive | -4.94 | -6.28% (inactive) | inactive |  | -1.33% (inactive) | inactive |  | -2.96% (inactive) |  |  |
| Cc1cc(C(=O)O)ccc1[N+](=O)[O-] | 1.49% (inactive) | inactive | 13.2 | inactive | inactive | -3.52 | inactive | inactive | -3.81 | 36.9% (inactive) | inactive | inactive |  | inactive | inactive | 7.48% (inactive) | -0.415% (inactive) |  |
| CC(C)=CCl | 2.68% (inactive) | inactive | 6.55 | inactive |  | 6.48 | inactive | inactive | -7.86 | 7.55% (inactive) |  | inactive | 0.211% (inactive) | inactive | inactive | -1.53% (inactive) | -2.89% (inactive) |  |
